Test results: PubChem BioAssay AID1159580 (chemical genetic matrix, 2015)
Values joined by “and” are separate entries in the source; they are usually repeats but may differ in a detail not shown here. Equal entries are not always repeated. Out of some 5,500 compounds screened, about 2,000 (36%) were called active. Another 18% or so got no clear call; they are omitted. Cut-off read from the data, not from the text of the source: active = normalized growth mostly below about 0.91 (no sharp cut-off); inconclusive = no clear call, values can overlap the other calls; inactive = mostly above about 0.92. The list shows a part of the results.

Assay: chemical genetic growth profiling, strain panel (AID 1159580);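 note: tested at 20 µM; growth read once vehicle control cultures reached saturation at 30 °C; 1 = growth at the plate median or of vehicle wells; lower values mean less growth of the strain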
Details: S. cerevisiae deletion strains, growth OD

Measured: normalized growth

CN1CCCN=C1COC(=O)C(O)(c1ccccc1)C1CCCCC1 (stereo unspecified)
inactive: locus YAL013W, strain DEP1, stronger effect = lower value 1.01 | locus YAL021C, strain ccr4, stronger effect = lower value 1 | locus YAL026C, strain drs2, stronger effect = lower value 0.993 | locus YAL030W, strain snc1, stronger effect = lower value 0.996 | locus YBL061C, strain skt5, stronger effect = lower value 0.987 | locus YBR009C, strain hhf1, stronger effect = lower value 0.994 | locus YBR021W, strain FUR4, stronger effect = lower value 1.03 | locus YBR023C, strain chs3, stronger effect = lower value 0.987 | locus YBR171W, strain sec66, stronger effect = lower value 0.993 | locus YBR229C, strain ROT2, stronger effect = lower value 1.01 | locus YBR231C, strain swc5, stronger effect = lower value 1 | locus YBR279W, strain paf1, stronger effect = lower value 0.993 | locus YCL011C, strain gbp2, stronger effect = lower value 1 | locus YCL016C, strain dcc1, stronger effect = lower value 0.991 | locus YCL029C, strain bik1, stronger effect = lower value 0.99 | locus YCL061C, strain MRC1, stronger effect = lower value 0.994 | locus YCL069W, strain vba3, stronger effect = lower value 0.997 | locus YCR088W, strain abp1, stronger effect = lower value 0.997 | locus YDL005C, strain med2, stronger effect = lower value 0.98 | locus YDL035C, strain GPR1, stronger effect = lower value 1 | locus YDL040C, strain nat1, stronger effect = lower value 0.998 | locus YDL074C, strain BRE1, stronger effect = lower value 1.01 | locus YDL101C, strain DUN1, stronger effect = lower value 1.01 | locus YDL134C, strain PPH21, stronger effect = lower value 1.02 | locus YDL185W, strain tfp1, stronger effect = lower value 1 | locus YDL192W, strain arf1, stronger effect = lower value 0.999 | locus YDR001C, strain nth1, stronger effect = lower value 0.995 | locus YDR069C, strain doa4, stronger effect = lower value 0.99 | locus YDR101C, strain arx1, stronger effect = lower value 0.968 | locus YDR137W, strain rgp1, stronger effect = lower value 0.99 | locus YDR150W, strain NUM1, stronger effect = lower value 1.01 | locus YDR159W, strain sac3, stronger effect = lower value 1 | locus YDR162C, strain NBP2, stronger effect = lower value 1 | locus YDR195W, strain ref2 0.993 | locus YDR297W, strain sur2, stronger effect = lower value 1 | locus YDR318W, strain mcm21, stronger effect = lower value 0.983 | locus YDR334W, strain swr1, stronger effect = lower value 0.989 | locus YDR335W, strain msn5, stronger effect = lower value 0.997 | locus YDR388W, stronger effect = lower value 0.989 | locus YDR392W, strain spt3, stronger effect = lower value 1 | locus YDR502C, strain sam2, stronger effect = lower value 0.994 | locus YEL003W, strain gim4, stronger effect = lower value 0.997 | locus YEL037C, strain rad23, stronger effect = lower value 0.991 | locus YEL061C, strain CIN8 (second series), stronger effect = lower value 0.999 | locus YEL061C, strain CIN8, stronger effect = lower value 1.01 | locus YER015W, strain faa2, stronger effect = lower value 0.978 | locus YER016W, strain bim1, stronger effect = lower value 0.994 | locus YER110C, stronger effect = lower value 0.991 | locus YER111C, strain swi4, stronger effect = lower value 0.995 | locus YER155C, strain BEM2 (second series), stronger effect = lower value 1.01 | locus YER155C, strain BEM2, stronger effect = lower value 1.03 | locus YER167W, strain BCK2, stronger effect = lower value 1.01 | locus YFR010W, strain ubp6, stronger effect = lower value 1.01 | locus YGL078C, strain dbp3, stronger effect = lower value 0.987 | locus YGL086W, strain mad1, stronger effect = lower value 0.992 | locus YGL167C, strain pmr1, stronger effect = lower value 0.987 | locus YGL173C, strain kem1, stronger effect = lower value 0.987 | locus YGL227W, strain vid30, stronger effect = lower value 0.993 | locus YGL240W, strain doc1, stronger effect = lower value 1 | locus YGL248W, strain PDE1, stronger effect = lower value 1.01 | locus YGL253W, strain hxk2, stronger effect = lower value 0.998 | locus YGR078C, strain PAC10, stronger effect = lower value 0.991 | locus YGR135W, strain pre9, stronger effect = lower value 0.978 | locus YGR229C, strain SMI1, stronger effect = lower value 0.99 | locus YGR252W, strain gcn5, stronger effect = lower value 1.05 | locus YHR013C, strain ard1, stronger effect = lower value 0.981 | locus YHR027C, strain rpn1, stronger effect = lower value 0.991 | locus YHR030C, strain SLT2, stronger effect = lower value 1.01 and 0.997 | locus YHR079C, strain IRE1 (second series), stronger effect = lower value 0.988 | locus YHR079C, strain IRE1, stronger effect = lower value 1.01 | locus YHR094C, strain hxt1, stronger effect = lower value 0.985 | locus YHR129C, strain ARP1, stronger effect = lower value 1.02 | locus YHR142W, strain chs7, stronger effect = lower value 0.998 | locus YHR200W, strain rpn10, stronger effect = lower value 0.993 | locus YIL066C, strain RNR3, stronger effect = lower value 1 | locus YIL073C, strain SPO22, stronger effect = lower value 0.999 | locus YIL125W, strain kgd1, stronger effect = lower value 0.998 | locus YIR030C, strain dcg1, stronger effect = lower value 0.985 | locus YJL092W, strain hpr5, stronger effect = lower value 0.997 | locus YJL095W, strain BCK1 (second series), stronger effect = lower value 0.998 | locus YJL095W, strain BCK1, stronger effect = lower value 1 and 1.01 | locus YJL115W, strain asf1, stronger effect = lower value 0.986 | locus YJL129C, strain trk1, stronger effect = lower value 1.02 | locus YJL134W, strain LCB3, stronger effect = lower value 1.01 | locus YJL154C, strain vps35, stronger effect = lower value 0.996 | locus YJL166W, strain qcr8, stronger effect = lower value 0.99 | locus YJL168C, strain set2, stronger effect = lower value 0.992 | locus YJL187C, strain SWE1 (second series), stronger effect = lower value 1.01 | locus YJL187C, strain SWE1, stronger effect = lower value 0.999 | locus YJR043C, strain POL32, stronger effect = lower value 1 | locus YJR066W, strain TOR1, stronger effect = lower value 0.952
